From PubChem BioAssay
CtBP-E1A inh: CtBP/E1A binding inhibition; activity change, % (no concentration beside the values); AID 651724; hit rate 0.49% among 340,000; AlphaScreen GST-E1A/His-CtBP binding, 1536-well; hits give low values; in the data active means activity change below about -65%; inconclusive means mostly about -30% to -63%; further: on the % scale 0 is the no-effect control and ±100 the full control effect
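Steps: dispense buffer (Tris pH 8.0, NaCl 300 mM, TCEP 1 mM, BSA, Tween 20); add 5X protein mix (GST-E1A, His-CtBP, 125 nM each); pin 23 nL compound; 2 h at 37 °C, dark; add 5X beads (50 ug/mL); 1 h; read.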
VP16 counter: inhibits Gal4-VP16 luciferase reporter, ROR gamma counter-screen | Potency, µM (series often up to 53.6 µM), for the others: at the highest dose activity, negative = inhibition, hits mostly inhibitors | hit rate 3.5% among 310,000 | Drosophila S2 Gal4-VP16 UAS-luciferase, luminescence, 20 h;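 further: Gal4-VP16 expression switched on by copper sulfate through the metallothionein promoter; potency means the concentration at half of the fitted maximal effect; on the % scale 0 is the no-effect control and ±100 the full control effect; nearly all actives have a fitted effect of over 50% in size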
RORgamma inh: blocks mouse ROR gamma transcriptional activity; Potency, µM (highest dose often 53.6 µM), inactives show at the top dose activity change, negative = inhibition, hits mostly inhibitors; AID 2551; P51450; Drosophila S2 Gal4-RORgamma UAS-luciferase reporter, 20 h; hit rate 5.4% among 310,000; further: potency means the concentration at half of the fitted maximal effect; on the % scale 0 is the no-effect control and ±100 the full control effect; nearly all actives have a fitted effect of over 60% in size
Target sequence (P51450 whole entry, looked up, the tested form may be a part): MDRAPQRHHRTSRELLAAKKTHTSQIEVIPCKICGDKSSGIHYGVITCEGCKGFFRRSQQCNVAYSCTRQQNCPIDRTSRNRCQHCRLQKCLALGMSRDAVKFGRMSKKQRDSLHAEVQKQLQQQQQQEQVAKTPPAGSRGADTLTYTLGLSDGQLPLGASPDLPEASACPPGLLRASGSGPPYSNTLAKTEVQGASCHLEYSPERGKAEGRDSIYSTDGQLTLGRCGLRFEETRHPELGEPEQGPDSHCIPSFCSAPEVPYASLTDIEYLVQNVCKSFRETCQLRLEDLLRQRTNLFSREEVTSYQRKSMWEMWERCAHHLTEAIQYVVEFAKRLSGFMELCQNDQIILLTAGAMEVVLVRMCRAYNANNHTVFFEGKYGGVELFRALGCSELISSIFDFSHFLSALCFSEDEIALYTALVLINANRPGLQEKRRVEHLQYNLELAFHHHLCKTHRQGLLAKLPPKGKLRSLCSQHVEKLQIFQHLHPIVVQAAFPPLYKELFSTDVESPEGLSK
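Using a luciferase readout, inhibitors were identified by reduced reporter activity in Drosophila cells coexpressing a copper-inducible Gal4–ROR gamma fusion and UAS-driven Photinus luciferase, incubated 20 hr after 700 uM copper sulfate.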
p53 reactivator: mutant p53 re-activation in reporter cells; H1299 p53-A138V BP100-luciferase reporter, luminescence, 24 h; Potency, µM (highest dose often 92.2 µM), for the others: at the highest dose activity change, positive = activation, usual class: activators; hit rate 0.063% among 320,000; AID 504706; further: potency means the concentration at half of the fitted maximal effect; % of control where 0% means no effect; nearly all actives have a fitted effect of over 45% in size
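H1299 (p53-null), stable ts p53-A138V + BP100-Luc; 1000 cells/well, Opti-MEM/10% FBS; cpd 4 pt, 1:5; 24 h, 37 deg C, 5% CO2; detection reagent 10 min RT; luminescence.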
Six1-Eya2 inh: Six1/Eya2 interaction inhibition. hit rate 0.56% among 360,000. Q15475+O00167. AlphaScreen GST-Six1/His-Eya2 binding, biochemical; hits give low values. activity change, % (no concentration beside the values). AID 651725; in the data active means activity change below about -65%; inconclusive means mostly about -30% to -63%; further: on the % scale 0 is the no-effect control and ±100 the full control effect
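Homogeneous AlphaScreen proximity assay pairing GST-Six1 with His-tagged Eya2 (added as 5X mix: 250 nM and 500 nM) in 50 mM Tris pH 8.0, 300 mM NaCl, 1 mM TCEP. Glutathione donor and nickel acceptor beads; 1 h, 37 °C, dark.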
Numbers without * were called inactive; u = inconclusive; x = no result given; [ ] = another dose, or the depositor's remark. Most compounds without a hit are left out; they make up all but 5.4% or so of the library. Unless noted, the call rests on the fitted dose curve; in most records, active means well fitted curve in the direction sought with a large enough effect; inconclusive means small, poorly fitted or top-dose-only effect, or another doubt; inactive means no such curve, though single readings can be large; an effect the other way counts as inactive or inconclusive.

SMILES	CtBP-E1A inh	VP16 counter	RORgamma inh	p53 reactivator	Six1-Eya2 inh
O=C(N/N=C/C(Cl)=C\c1ccccc1)c1cnccn1	-85*	18%	19%	13µM*	u
COc1ccc2nc(C)cc(N/N=C/c3cccc(OC)c3O)c2c1	u	11µM*	u	x	u
C/C(=N\NC(=S)Nc1ccc(C)c(C)c1)c1ccc(N2CCOCC2)cc1	u	u	14µM*	0%	u
Cc1oc(-c2ccccc2)cc1C(=O)Nc1cccc(C(=O)O)c1	-11	-12%	10%	u	-6
O=C(CNc1ccc2c(c1)OCO2)N/N=C\c1cn(Cc2ccccc2)c2ccccc12	5	u	13µM*	-6%	-30
CN(C)c1ccc(C(=O)Nc2ccc(S(=O)(=O)Nc3nccs3)cc2)cc1	-6	-6%	-19%	3%	-9
CCOC(=O)c1ccccc1NC(=O)COC(=O)c1ccccc1C(=O)N(C)c1ccccc1	10	x	x	-4%	3
C[C@H](CO)N1C[C@H](C)[C@@H](CN(C)C(=O)NC2CCCC2)Oc2cc(Br)ccc2S1(=O)=O	-10	x	x	x	4
O=C(O)C(=Cc1cccc([N+](=O)[O-])c1)c1ccc(Cl)cc1	1	x	x	x	3
CCn1cc(CN2CCC(n3nccc3NC(=O)CCc3ccccc3)CC2)cn1	0	-22%	-2%	1%	0
Cc1[nH]n(-c2ccccc2)c(=O)c1C=Nc1cccc2cccnc12	-7	0.63µM*	0.63µM*	15%	u
O=C(Nc1nnc(-c2ccccc2Cl)o1)c1nc2ccccc2s1	-7	u	1.1µM*	u	-1
CC(C)c1cc(C(=O)NCCc2ccccc2)no1	-13	0%	-11%	30%	5
C=C1CC2C3C=C(C)C4=CC(=O)CCC4(C)C3CCC2(C)[C@@]1(OC(C)=O)C(C)=O (some centres not stated)	x	-9%	-2%[10 µM]	x	x
NNC(=O)c1cccc(COc2ccc3c(c2)CCC3)c1	24	5µM*	3.2µM*	u	8
Cc1ccc(S(=O)(=O)NC(C)(C)CN2CCC(Cc3ccccc3)CC2)cc1	13	0%	30%	2%	3
COC(=O)c1c(NC(=S)Nc2ccccc2Cl)sc(C)c1C	8	6.3µM*	2.8µM*	0%	-4
CC(C(=O)O/N=C(\N)c1ccccn1)c1ccc([N+](=O)[O-])cc1 (configuration not stated)	-5	13%	18%	u	0
COc1ccc(/C=N/Nc2cc(C)nc(-n3nc(C)cc3C)n2)c(OC)c1	-73*	0.28µM*	0.2µM*	16%	-76*
CC(C)(C)c1ccc(S(=O)(=O)N2CCCCC2C(=O)NCc2ccccn2)cc1 (configuration not stated)	-5	2.5µM*	u	u	-5
Cc1c(CC(=O)NCCCC(=O)O)c(=O)oc2cc3occ(-c4ccccc4)c3cc12	-28	-3%	-5%	11%	u
Cc1cc(C)cc(NC(=S)NCc2ccc3[nH]c4c(c3c2)CCCC4)c1	-8	7.1µM*	2.5µM*	2%	-27
O=C(c1cc(-c2ccc(Cl)cc2)on1)N1CCOCC1	3	u	10µM*	22%	4
CN(O)/C=N/C(=S)Nc1ccc(Cl)cc1Cl	11	1%	18µM*	19%	-1
COc1ccc2cc(/C(C)=N/NC(=S)Nc3cc(S(=O)(=O)N4CCOCC4)ccc3N3CCOCC3)ccc2c1	x	8%[10 µM]	6.3µM*	4%	x
SMILES	CtBP-E1A inh	VP16 counter	RORgamma inh	p53 reactivator	Six1-Eya2 inh
CCN(CC)c1ccc(/C=N/Nc2nc(C)cc(=O)[nH]2)c(O)c1	-98*	3.2µM*	5µM*	u	-92*
NC(=O)Cn1nnc(-c2ccc(NC(=O)c3ccc(F)cc3)cc2)n1	-8	4%	u	9%	-1
COC(=O)[C@@]1(Cc2ccc(F)cc2)[C@H]2c3cc(C(=O)N(C)C)n(CC4CC4)c3C[C@H]2CN1C(=O)c1ccccc1	-6	-5%	33%	x	18
COc1ccccc1C/C(N)=N/OC(=O)c1ccc(C)c([N+](=O)[O-])c1	-1	-11%	39%	15%	-8
COc1ccc(C(=O)Nc2cc3c(cc2N2CCCCC2)n(C)c(=O)n3C)cc1OC	2	8%	3.5µM*	-13%	-2
NC(=O)c1ccc(NC(=O)COC(=O)c2c3c(nc4ccccc24)/C(=C\c2cccs2)CCC3)cc1	x	5µM*	4.5µM*	-6%	1
O=C(O)c1nn2c(C(F)(F)F)cc(-c3cccs3)nc2c1Cl	-67*	-9%	-4%	6%	-74*
O=C(Nc1ccccn1)C(=O)Nc1ccccn1	3	13µM*	10µM*	4%	4
COc1ccc(CCNC(=S)Nc2ccc(OC)cc2)cc1	-5	10µM*	3.5µM*	12%	-2
COc1cccc(NC(=O)n2ncc3c(C)cccc32)c1	10	2.8µM*	1.6µM*	19%	9
O=[N+]([O-])c1ccc(/C=C/C2=NN(c3ccccc3)C(c3ccco3)C2)cc1 (configuration not stated)	-7	20µM*	u	15%	-12
Cc1cccc(CC2S/C(=N/N=C/c3ccco3)NC2=O)c1 (configuration not stated)	0	5.6µM*	0.89µM*	0%	-7
COc1ccc(N2CCN(C(=O)c3ccc(CNS(=O)(=O)c4cc(C)ccc4C)cc3)CC2)cc1	-8	-4%	2%	-11%	-27
C[C@@H]1CN(CCCn2c3ccccc3c3ccccc32)C[C@H](C)N1	x	-12%	u	x	x
COc1cccc(-c2cc(C(=O)NC3CCCCC3)no2)c1	5	24%	11%	28%	-4
O=C(Nc1nnc(SCC(=O)N2CCCc3ccccc32)s1)c1ccc2ccccc2c1	-6	5.6µM*	6.3µM*	u	-4
Cc1n[nH]c(=O)c2c(NC(=O)CSc3ccc(Br)cc3)oc(C)c12	0	x	x	1%	10
C=CCc1cccc2cc(C(=O)Nc3ccc(F)cc3)c(=O)oc12	0	9%	10%	u	6
